{"source": "PubChem BioAssay (NCI)", "note": "Where “and” joins values, the source holds several entries; their conditions need not be identical. Equal values may be shown once. The panel holds about 83,000 compounds, 20% with a hit somewhere; the sample as a whole holds those more often.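 The endpoint reported here, percent growth, reads 100 for growth as untreated, 0 for no net growth and -100 for all cells dead.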 Unmarked numbers belong to inactive results. Calls of active or inactive are those of the source. How the source made its calls: active means growth percent below 10; inactive means the rest."}
{"system": "M14 melanoma", "test": "NCI-60 one-dose screen, 48 h (100 = growth as untreated, 0 = no growth, -100 = all killed)", "settings": "10 µM unless noted"}
{"smiles": "CN(Cc1ccccc1)c1nc(Cl)c(C2CC(c3ccc(F)cc3)=NN2C=O)s1", "note": "(stereo not given)", "growth": "92.8%"}
{"smiles": "CCOC(=O)c1ccc(Nc2ncnc3c2cnn3-c2cccc(F)c2)cc1", "growth": "99.1%"}
{"smiles": "Cc1ccc2nc3ccccc3c(NCc3ccc(Cl)cc3)c2c1", "growth": "-17.1% (active)"}
{"smiles": "O=S(=O)(Nc1cc(Sc2cccc3cccnc23)c(O)c2ccccc12)c1ccc(F)cc1", "growth": "-42.8% (active)"}
{"smiles": "CCCCC1COc2cccc3c2N1C=C/C3=C\\C(=O)N(C)c1cccc(Cl)c1", "note": "(stereo not given)", "growth": "102%"}
{"smiles": "Cc1ccc(-c2nc3nc(-c4ccc(Cl)cc4)nc(N4CCCNCC4)c3o2)cc1", "growth": "-75.9% (active)"}
{"smiles": "COc1cc(NS(=O)(=O)C(C)C)cc(-c2cc(-c3ccc(N4CCNCC4)cc3)cnc2N)c1", "growth": "58.6%"}
{"smiles": "COCCn1cc(-c2csc(-c3cn(C)c4ccc(F)cc34)n2)c2cccnc21", "growth": "50.5%"}
{"smiles": "COc1ccc(NC(=O)Nc2ccccc2CNc2nc(Nc3ccc(OCCN4CCCC4)cc3)ncc2Cl)cc1", "growth": "-75.6% (active)"}
{"smiles": "COc1cc(CNC(=O)CCCC/C=C/C(C)C)ccc1O", "growth": "117% and 99.5%"}
{"smiles": "CC(Sc1ccccc1)C(=O)O", "note": "(stereo not given)", "growth": "95.2%"}
{"smiles": "Cc1ccc(-c2nc3nc(-c4ccccc4)nc(N4CCCNCC4)c3o2)cc1", "growth": "-93.9% (active)"}
{"smiles": "CCCCn1c(C(=O)c2c[nH]c3ccccc23)n[nH]c1=S", "growth": "92.4%"}
{"smiles": "O=C1C(=C(O)c2ccccc2)C(=O)c2ccccc21", "growth": "102%"}
{"smiles": "COc1ccc(-c2c[nH]c(C(=O)O)c2-c2cc(OC)c(OC)c(OC)c2)cc1", "growth": "45.7%"}
